Molecules are shown by their SMILES. Where “and” joins values, the source holds several entries; their conditions need not be identical. Equal values may be shown once. Inconclusive results are not listed. A number with no mark means an inactive call. Calls of active or inactive are those of the source. Calls come from the whole dose curve; as a rule, active = well fitted inhibition curve with a large enough effect; inconclusive = small, poorly fitted or top-dose-only effect; inactive = flat fitted curve, though single readings scatter.
% is set by controls: 0 for no effect and ±100 for the full control effect; potency is the fitted concentration of half-maximal effect.

The first assay has as its system HEK293. As to the kind of experiment: Cytotoxic Profiling of Annotated Libraries Using Quantitative High-Throughput Screening (AID 1296008). Note: nearly all actives have a fitted effect of over 60% in size. The settings on record: Five cell lines viability, CellTiter-Glo ATP luminescence, 48-72 h; max response: active compounds read low. Summed up:
(§1)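 Cytotoxicity was measured as CellTiter-Glo ATP luminescence, read after 10 min at room temperature. Compound treatment of the cells lasted 48 or 72 hr at 37 degrees Celsius in a qHTS format.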
Consider `COc1ccc(-c2coc3cc(O)ccc3c2=O)cc1`, for which the max response is -7.99%.

In the case of `CN(C[C@@H]1COCCO1)S(=O)(=O)Nc1ccc2ccc3ncc(-c4cnn(C)c4)cc3c(=O)c2c1`, the Potency is 4.18 µM (active) and 6.51 µM (active).

`CN(C)c1cc(NC(=O)CNC(C)(C)C)c(O)c2c1C[C@@H]1C[C@H]3[C@H](N(C)C)C(=O)C(C(N)=O)=C(O)[C@@]3(O)C(=O)C1=C2O`: the max response is 4.51%.

As for `CCN(CC)C(=O)c1ccc(O)c(OC)c1`, the max response was -4.79%.

Turning to `CC(C)NCC(O)COc1cccc2[nH]ccc12` (configuration not stated), the max response was -23%.

`O=c1cc(CN2CCOCC2)occ1OCCCCCSc1ccnc2cc(C(F)(F)F)ccc12`: the Potency was 8.33 µM (active) and 4.11 µM (active).

Consider `OC[C@H]1O[C@@H](n2cnc3c2NC=NC[C@@H]3O)C[C@H]1O`, for which the compound was classed as inactive.

Regarding `COc1ccc(-c2nc(N3CCOCC3)c3sc(CN(C)c4ncc(C(=O)NO)cn4)cc3n2)cn1`, the Potency was 0.0166 µM (active).

Turning to `COc1ccc(-c2cc(=O)c3c(O)cc(O)cc3o2)cc1O`, the max response is -3.68%.

As to `O=c1cc(N2CCOCC2)oc2c(-c3cccc4c3sc3ccccc34)cccc12`, the Potency is 2.96 µM (active).

Turning to `O=C(OCC#CCSc1nnc(-c2cccc3ccccc23)o1)c1cc2ccccc2s1`, the result was inactive.

For `CCC(CC)[C@H](NC(C)=O)[C@@H]1[C@H](O)[C@@H](C(=O)O)C[C@@H]1N=C(N)N`, the max response was -9.34%.

On to `CCN(CC)CCOc1ccc(C(=C(Cl)c2ccccc2)c2ccccc2)cc1`, for which the result was inactive.

For the compound `COC(=O)C1=CO[C@@H](O)[C@@H]2C(CO)=CC[C@@H]12`, the max response was 4.92%.

Consider `Nc1ncnc2ccccc12`, for which the compound was called inactive.

`CN1C[C@H]2c3ccccc3Oc3ccc(Cl)cc3[C@@H]2C1`: the Potency is 10.6 µM (active).

As for `CO[C@H]1C[C@@H]2CC[C@@H](C)[C@@](O)(O2)C(=O)C(=O)N2CCCC[C@@H]2C(=O)O[C@H]([C@@H](C)C[C@@H]2CC[C@H](O)[C@H](OC)C2)CC(=O)[C@H](C)C=C(C)[C@@H](O)[C@@H](OC)C(=O)[C@H](C)C[C@H](C)C=CC=CC=C1C`, the max response is -97.2%.

`CC(C)C(C)C=CC(C)C1CCC2C3=CC=C4CC(O)CCC4(C)C3CCC21C` (configuration not stated): the max response is 4.56%.

For the compound `O=c1cc(-c2cccc3c2Sc2ccccc2S3)oc(N2CCOCC2)c1`, the call was inactive.

Turning to `CC(C)(Cc1ccc2ccccc2c1)NC[C@@H](O)COc1cccc(Cl)c1C#N`, the max response was -1.92%.

`CC(C)(C)c1ccc(C(O)CCCN2CCC(C(O)(c3ccccc3)c3ccccc3)CC2)cc1` (configuration not stated): the max response is -7.01%.

As for `O=C1Nc2ccc(Cl)cc2C(C#CC2CC2)(C(F)(F)F)O1` (configuration not stated), the max response was -29.6%.

Regarding `O=C1C[C@@H](c2ccc(O)cc2)Oc2cc(O)cc(O)c21`, the max response was -0.968%.

Take `Cc1[nH]c(C=C2C(=O)Nc3ccc(S(=O)(=O)Cc4c(Cl)cccc4Cl)cc32)c(C)c1C(=O)N1CCC[C@H]1CN1CCCC1`: the Potency is 23.5 µM (active).

Consider `CC1(C)CCC(CN2CCN(c3ccc(C(=O)NS(=O)(=O)c4ccc(NCC5CCOCC5)c([N+](=O)[O-])c4)c(Oc4cnc5[nH]ccc5c4)c3)CC2)=C(c2ccc(Cl)cc2)C1`, for which the max response was -5.37% and -6.15%.

In the case of `Cc1c[nH]c(C=C2C(=O)Nc3ccccc32)c1CCC(=O)O`, the Potency was 3.32 µM (active).

In the case of `COc1cccc(-c2cc(=O)c3ccccc3o2)c1N`, the max response was -10.3%.

For `CCOC1OC(=O)C[C@H]1NC(=O)[C@@H]1CCCN1C(=O)[C@@H](NC(=O)c1ccc(N)c(Cl)c1)C(C)(C)C` (some centres not stated), the max response was -6.79%.

Turning to `O=C(O)C(O)Cc1ccc(O)c(O)c1` (configuration not stated), the compound was called inactive.

In the case of `CC=C(C)C(=O)O[C@H]1C(C)=C[C@]23C(=O)[C@@H](C=C(CO)[C@@H](O)[C@]12O)[C@H]1[C@@H](C[C@H]3C)C1(C)C`, the Potency is 26.4 µM (active).

On to `COc1ccc2cccc(CCNC(C)=O)c2c1`, for which the max response was 4.38%.

On to `O=c1c(O)c(-c2ccc(O)cc2)oc2cc(O)cc(O)c12`, for which the result was inactive.

For the compound `Nc1ncnc2c1ncn2[C@@H]1O[C@H](CO)C[C@@H]1O`, the max response is -3.58%.

For the compound `C[N+](C)(C)CCCCCC[N+](C)(C)C`, the compound was classed as inactive.

On to `NC(=O)NN=Cc1ccc([N+](=O)[O-])o1`, for which the max response is 1.13%.

As to `CC(=O)N[C@@H](CS)C(=O)O`, the outcome was inactive.

The next assay concerns HaCat. The description is as above. The settings on record: Five cell lines viability, CellTiter-Glo ATP luminescence, 48-72 h; max response: active compounds read low. In a few lines: as §1
A general note: Cellular ATP, detected with luciferase, serves as a proxy for viable cell number.
`COc1ccc(-c2coc3cc(O)ccc3c2=O)cc1`: the outcome was inactive.

Take `CN(C[C@@H]1COCCO1)S(=O)(=O)Nc1ccc2ccc3ncc(-c4cnn(C)c4)cc3c(=O)c2c1`: the Potency was 10.3 µM (active).

Consider `CN(C)c1cc(NC(=O)CNC(C)(C)C)c(O)c2c1C[C@@H]1C[C@H]3[C@H](N(C)C)C(=O)C(C(N)=O)=C(O)[C@@]3(O)C(=O)C1=C2O`, for which the max response was 1.33%.

Turning to `CCN(CC)C(=O)c1ccc(O)c(OC)c1`, the compound was classed as inactive.

Take `CC(C)NCC(O)COc1cccc2[nH]ccc12` (configuration not stated): the max response is -22.9% and 1.98%.

In the case of `O=c1cc(CN2CCOCC2)occ1OCCCCCSc1ccnc2cc(C(F)(F)F)ccc12`, the max response was -9.94%.

With `OC[C@H]1O[C@@H](n2cnc3c2NC=NC[C@@H]3O)C[C@H]1O`, the max response was 1.63%.

On to `COc1ccc(-c2nc(N3CCOCC3)c3sc(CN(C)c4ncc(C(=O)NO)cn4)cc3n2)cn1`, for which the Potency is 0.148 µM (active).

For the compound `COc1ccc(-c2cc(=O)c3c(O)cc(O)cc3o2)cc1O`, the max response was 3.57%.

Regarding `O=c1cc(N2CCOCC2)oc2c(-c3cccc4c3sc3ccccc34)cccc12`, the max response was -6.51%.

Regarding `O=C(OCC#CCSc1nnc(-c2cccc3ccccc23)o1)c1cc2ccccc2s1`, the max response is -10.9%.

Turning to `CCC(CC)[C@H](NC(C)=O)[C@@H]1[C@H](O)[C@@H](C(=O)O)C[C@@H]1N=C(N)N`, the call was inactive.

Take `CCN(CC)CCOc1ccc(C(=C(Cl)c2ccccc2)c2ccccc2)cc1`: the max response is -8.22%.

Regarding `COC(=O)C1=CO[C@@H](O)[C@@H]2C(CO)=CC[C@@H]12`, the max response is 3.95%.

As to `Nc1ncnc2ccccc12`, the max response is -14.1%.

With `CN1C[C@H]2c3ccccc3Oc3ccc(Cl)cc3[C@@H]2C1`, the result was inactive.

Take `CO[C@H]1C[C@@H]2CC[C@@H](C)[C@@](O)(O2)C(=O)C(=O)N2CCCC[C@@H]2C(=O)O[C@H]([C@@H](C)C[C@@H]2CC[C@H](O)[C@H](OC)C2)CC(=O)[C@H](C)C=C(C)[C@@H](O)[C@@H](OC)C(=O)[C@H](C)C[C@H](C)C=CC=CC=C1C`: the call was inactive.

Turning to `CC(C)C(C)C=CC(C)C1CCC2C3=CC=C4CC(O)CCC4(C)C3CCC21C` (configuration not stated), the max response was -0.819%.

For `O=c1cc(-c2cccc3c2Sc2ccccc2S3)oc(N2CCOCC2)c1`, the max response was -21.6%.

As to `CC(C)(Cc1ccc2ccccc2c1)NC[C@@H](O)COc1cccc(Cl)c1C#N`, the max response is -22.6%.

`CC(C)(C)c1ccc(C(O)CCCN2CCC(C(O)(c3ccccc3)c3ccccc3)CC2)cc1` (configuration not stated): the max response is 1.94%.

For `O=C1Nc2ccc(Cl)cc2C(C#CC2CC2)(C(F)(F)F)O1` (configuration not stated), the result was inactive.

Turning to `O=C1C[C@@H](c2ccc(O)cc2)Oc2cc(O)cc(O)c21`, the max response is 2.46%.

In the case of `Cc1[nH]c(C=C2C(=O)Nc3ccc(S(=O)(=O)Cc4c(Cl)cccc4Cl)cc32)c(C)c1C(=O)N1CCC[C@H]1CN1CCCC1`, the max response is -4.31%.

For the compound `CC1(C)CCC(CN2CCN(c3ccc(C(=O)NS(=O)(=O)c4ccc(NCC5CCOCC5)c([N+](=O)[O-])c4)c(Oc4cnc5[nH]ccc5c4)c3)CC2)=C(c2ccc(Cl)cc2)C1`, the max response is -24.1% and -27.2%.

With `Cc1c[nH]c(C=C2C(=O)Nc3ccccc32)c1CCC(=O)O`, the compound was classed as inactive.

As to `COc1cccc(-c2cc(=O)c3ccccc3o2)c1N`, the max response was -7.74%.

On to `CCOC1OC(=O)C[C@H]1NC(=O)[C@@H]1CCCN1C(=O)[C@@H](NC(=O)c1ccc(N)c(Cl)c1)C(C)(C)C` (some centres not stated), for which the compound was called inactive.

Regarding `O=C(O)C(O)Cc1ccc(O)c(O)c1` (configuration not stated), the max response was -1.88%.

In the case of `CC=C(C)C(=O)O[C@H]1C(C)=C[C@]23C(=O)[C@@H](C=C(CO)[C@@H](O)[C@]12O)[C@H]1[C@@H](C[C@H]3C)C1(C)C`, the outcome was inactive.

As to `COc1ccc2cccc(CCNC(C)=O)c2c1`, the max response was -1.39%.

`O=c1c(O)c(-c2ccc(O)cc2)oc2cc(O)cc(O)c12`: the max response is -4.55%.

Consider `Nc1ncnc2c1ncn2[C@@H]1O[C@H](CO)C[C@@H]1O`, for which the max response is -0.663%.

As for `C[N+](C)(C)CCCCCC[N+](C)(C)C`, the max response was 2.98%.

As for `NC(=O)NN=Cc1ccc([N+](=O)[O-])o1`, the result was inactive.

Turning to `CC(=O)N[C@@H](CS)C(=O)O`, the max response is -16.4%.

These data come from PubChem BioAssay (NCATS).
